Screening results: PubChem, National Center for Advancing Translational Sciences (NCATS)
SNCA viab count = cell viability loss counter-screen | HEK-293-SNCA-luc viability, GF-AFC fluorescence, 24 h | 150,000 compounds, 0.12% hits | Potency, µM (highest dose often 57.1 µM), hits mostly cytotoxic; note: nearly all actives have a fitted effect of over 30% in size
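Cytotoxicity counterscreen: after 24 h compound treatment of genome-edited SNCA-luciferase HEK-293 cells, live-cell protease substrate GF-AFC read by fluorescence after 30 min; activity scaled between DMSO (0%) and medium-only (-100%), curves Hill-fitted.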
KDM5B inhibitor = KDM5B demethylase inhibition. 220,000 compounds, 2.6% hits. Potency, µM (series often up to 57.7 µM), actives largely listed as inhibitors. KDM5B demethylase, FDH-coupled NADH fluorescence (FDH is formaldehyde dehydrogenase). Q9UGL1; note: nearly all actives have a fitted effect of over 70% in size
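Measured: NADH fluorescence change, 30 min, RT. System: KDM5BΔAP 200 nM final, H3K4me3 peptide, α-KG, Fe(II), ascorbate, NAD⁺ plus FDH, pH 7.5 HEPES. Compounds: titrated, 10 min pre-incubation with enzyme.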
IP6K1 inhibitor = IP6K1 kinase inhibition; Q92551; IP6K1 kinase, ADP-Glo luminescence, 2 h; stronger effect = lower value; activity change, % (series mostly up to about 58 µM); 140,000 compounds, 0.81% hits; in the data active = activity change below about -25%
Target sequence (Q92551 whole entry, looked up): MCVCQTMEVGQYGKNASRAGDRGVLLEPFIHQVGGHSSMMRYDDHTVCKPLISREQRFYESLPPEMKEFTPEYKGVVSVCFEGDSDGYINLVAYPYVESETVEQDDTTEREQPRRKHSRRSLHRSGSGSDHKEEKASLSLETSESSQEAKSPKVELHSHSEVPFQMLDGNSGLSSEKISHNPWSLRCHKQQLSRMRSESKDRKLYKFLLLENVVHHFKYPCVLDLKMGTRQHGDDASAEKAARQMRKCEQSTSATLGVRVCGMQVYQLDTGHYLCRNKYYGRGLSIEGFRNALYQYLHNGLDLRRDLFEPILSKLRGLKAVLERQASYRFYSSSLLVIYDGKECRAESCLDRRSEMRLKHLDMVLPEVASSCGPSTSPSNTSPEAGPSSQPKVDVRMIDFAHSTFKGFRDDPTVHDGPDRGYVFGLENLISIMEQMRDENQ
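ADP-Glo luminescence measures ADP made by human IP6K1 during a 2 h RT reaction with ATP/IP6 (mix at 1.3 mM/130 uM); top library doses 57.5 and 19.1 uM final.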
SNCA expr inhib = SNCA gene expression inhibition. HEK-293 SNCA-luciferase knock-in, luminescence, 24 h. Potency, µM (doses to about 57.2 µM), usual class: inhibitors. 140,000 compounds, 0.17% hits. AID 1671194; note: nearly all actives have a fitted effect of over 45% in size
Large screens that a line does not name were inactive; ! = not confirmed by another sample. An excerpt weighted towards active compounds, which were near 3% of everything screened. Unless noted, calls come from the whole dose curve; as a rule, active = well fitted curve in the direction sought with a large enough effect; inconclusive = small, poorly fitted or top-dose-only effect, or another doubt; inactive = no such curve, though single readings can be large; an effect the other way counts as inactive or inconclusive.

COc1ccc(Nc2ccnc(N3CCCC(C(=O)N4CCC(Cc5ccccc5)CC4)C3)n2)cc1 (stereo not given)	SNCA viab count inconclusive, SNCA expr inhib inconclusive (no result: KDM5B inhibitor)
COCC1CN(C(=O)c2nccn2C)CC12CCNCC2 (stereo not given)	KDM5B inhibitor 25µM
CN(C)c1ccc(C(=O)N2CCN(C(=O)c3ccc(N(C)C)cc3)[C@H](C(=O)N[C@H](Cc3c[nH]c4ccccc34)C(N)=O)C2)cc1	KDM5B inhibitor 28µM
CC(C)S(=O)(=O)N1CC(Oc2ccc(-c3noc(-c4cccnc4)n3)cc2)C1	KDM5B inhibitor 28µM
Cc1cc(C)n2ncc(C(=O)NCc3cc4n(n3)CCN(C(=O)N(C)C)C4)c2n1	KDM5B inhibitor 32µM
Cc1cccc(-c2cccc(CN3CCC(NC(=O)C(C)(C)C)CC3)c2)c1	none (no result: KDM5B inhibitor)
COCCC1(C(=O)O)CCN(c2ccnc3c(C(F)(F)F)cccc23)CC1	none
Cc1cn2nc(C(=O)Nc3ccccc3)cc2c(N(C)Cc2ccccc2)n1	KDM5B inhibitor 28µM
CCc1noc(-c2ccn3c(CNC(=O)c4ccc(F)cc4)nnc3c2)n1	KDM5B inhibitor 13µM
Cc1ccc2cc(CCC(=O)NCCN3CCN(C)CC3)c(=O)[nH]c2c1	KDM5B inhibitor inconclusive
O=C(NCc1nnc2cc(-c3nc(C4CC4)no3)ccn12)C1CCC1	KDM5B inhibitor 25.1µM, SNCA expr inhib inconclusive
COc1ccccc1C(=O)NCCn1ccn2nc(-c3ccc(C)c(C)c3)cc2c1=O	KDM5B inhibitor 28.2µM
O=C(NCC(F)(F)F)C1CCCN(c2nc3ncccc3o2)C1 (stereo not given)	KDM5B inhibitor 22µM
Cc1cc(C)c(CNC(=O)c2cc(-c3ccccc3)cc3c2OCCN3C(C)C)c(=O)[nH]1	SNCA viab count inconclusive, KDM5B inhibitor 35µM, SNCA expr inhib inconclusive
OCC1CN(c2ncccn2)CC12CCN(Cc1ccncc1)CC2 (stereo not given)	KDM5B inhibitor 22µM
COCCNC(=O)c1nc2sccn2c1-c1cccnc1	none (no result: KDM5B inhibitor)
COc1cc2c(cc1OC)C(C[C@H]1CN(C(=O)Cc3cccs3)CC[C@H]1CC(=O)O)=NCC2	KDM5B inhibitor 28.2µM
Cc1ccc(Nc2ccnc(N3CCC(NC(=O)N(C)C)CC3)n2)cc1	none (no result: KDM5B inhibitor)
O=C(CCCc1nc2ccccc2[nH]1)N1CCc2c(nc3cc(-c4ccccc4)[nH]n3c2=O)C1	KDM5B inhibitor 31.6µM
O=C(Nc1ccc(Cl)cc1)NC1CCN(c2nccc(Nc3ccccc3Cl)n2)CC1	none (no result: KDM5B inhibitor)
Cc1cccc(CNC(=O)c2cc3c(N4CCCC4)nc(C)cn3n2)c1	none
CCN(Cc1cnn(CC)c1)C(=O)CN1C(=O)C2(CCCCC2)C1c1ccccc1 (stereo not given)	none (no result: KDM5B inhibitor)
COc1ncccc1CN1CCCn2nc(C)c(-c3ccccc3C(C)C)c21	SNCA viab count inconclusive, KDM5B inhibitor inconclusive, SNCA expr inhib inconclusive
O=C(NC1CC1)c1nc(-c2cccc(C(F)(F)F)c2)c2ccccn12	KDM5B inhibitor inconclusive
Cc1cc(C)cc(-c2ccc(CN3CCCC(NC(=O)c4cccc(Cl)c4)C3)cc2)c1 (stereo not given)	none (no result: KDM5B inhibitor)
COCCn1ccc2c(C3=CCOCC3)nc(-c3cccc4[nH]ncc34)cc21	KDM5B inhibitor 28µM
CCCc1ccc(S(=O)(=O)N2CCc3nc4cc[nH]n4c(=O)c3C2)cc1	KDM5B inhibitor 14.1µM, SNCA expr inhib inconclusive
CCC[C@@H]1CN(C(=O)c2ccc(-c3ccc(C)o3)cc2)C[C@H]1NC(C)=O	KDM5B inhibitor 28µM
COc1ccc(C2(C(=O)N3CCC4(CC3)C(OC)CN4c3cccc(F)c3)CC2)cc1 (stereo not given)	none
C=CCNC(=O)c1ccccc1NC(=O)C1CCC1	none (no result: SNCA viab count, IP6K1 inhibitor, SNCA expr inhib)
O=C(Nc1ccncn1)[C@@H]1C[C@@H](c2ccc(F)cc2)N(CCOc2ccccc2)C1	KDM5B inhibitor 35.5µM
Cc1cccc(OCCc2noc(C3CCCN3C(=O)Nc3ccccc3)n2)c1 (stereo not given)	none (no result: KDM5B inhibitor)
Cc1nn(-c2ccccc2)c2c1C(C1CC1)N(C1CN(C(=O)c3ccc(F)cc3)C1)C2=O (stereo not given)	none (no result: SNCA viab count, KDM5B inhibitor, SNCA expr inhib)
O=C(NCc1ccc(Cl)nc1)c1ccn2nccc2c1	none
N#Cc1cccc(NC(=O)c2ccccc2Oc2ccccc2)c1	none (no result: SNCA viab count, IP6K1 inhibitor, SNCA expr inhib)
O=C(Nc1ccc(N2CCOCC2)cc1)/C(=C/c1cccs1)c1ccc(-c2ccccc2)cc1	none (no result: SNCA viab count, IP6K1 inhibitor, SNCA expr inhib)
O=S(=O)(Cc1cccc(F)c1)Cc1csc(-c2ccccc2)n1	none (no result: SNCA viab count, IP6K1 inhibitor, SNCA expr inhib)
O=C(Cc1ccc(F)cc1)NNC(=O)c1ccc2[nH]c3c(c2c1)CCCC3	none (no result: SNCA viab count, IP6K1 inhibitor, SNCA expr inhib)
Cc1cc(C)c2c(C(=O)N3CCN(C)C4(CCN(C)CC4)C3)cc(C)nc2c1	KDM5B inhibitor 25µM
CCOc1ccccc1CNCc1ccco1	none (no result: SNCA viab count, IP6K1 inhibitor, SNCA expr inhib)
COC[C@@H]1CN(c2cnccn2)C[C@H]1C(=O)Nc1cccnc1	KDM5B inhibitor 28µM
COc1ccc(-c2nc(C)nc3c2CCN(CC2CCCCC2)CC3)cc1	KDM5B inhibitor 28µM
COc1ccc(-c2cc(-c3cccnc3OC)cn3cncc23)cc1	KDM5B inhibitor 35µM
COC[C@@H]1CN(c2cnccn2)C[C@H]1C(=O)NCCc1ccncc1	KDM5B inhibitor 25µM
Cc1ccc(NS(=O)(=O)c2ccc(OCC(=O)NCc3ccc4c(c3)OCO4)cc2)cc1	none (no result: SNCA viab count, IP6K1 inhibitor, SNCA expr inhib)
C#CCNC(=O)c1cc(-c2cccc(OC)c2)nc2c1cnn2C	none (no result: SNCA viab count, KDM5B inhibitor, SNCA expr inhib)
Cc1noc(-c2cccn3c(CNC(=O)c4cccc(Cl)c4)nnc23)n1	KDM5B inhibitor 14.1µM
O=C(C1CCCCN1Cc1ccc(-c2ccsc2)cc1)N1CCC(Cc2ccccc2)CC1 (stereo not given)	SNCA viab count inconclusive, SNCA expr inhib inconclusive (no result: KDM5B inhibitor)
O=C1NCCCCCCN(Cc2ccc(F)c(F)c2)[C@H]2CCC[C@@H]12	KDM5B inhibitor 12.6µM
COc1ccccc1CC(=O)NC(C)C(=O)N1CCN(c2ccccn2)CC1 (stereo not given)	KDM5B inhibitor 28µM
CCOC(=O)c1ccc2c(c1)[C@@H]1C=CC[C@@H]1[C@H](c1cccc(OC)c1OC)N2	KDM5B inhibitor inconclusive
O=C(c1cccc(O)c1)N1CC(COc2ccccc2)C2(C1)CN(C(=O)c1cn[nH]c1)C2 (stereo not given)	none
CCc1ncc2c(N3CC4CCC(C3)N4CC(F)(F)F)nc3ccccc3n12	KDM5B inhibitor 71µM
CCCN1CCN(C(=O)c2ccc(-c3ccc(N4CCCCC4)nc3)cc2)CC1	KDM5B inhibitor 25µM
CN1C(=O)CO[C@H]2CN(c3ccc(C#N)cn3)C[C@H]21	KDM5B inhibitor 35µM, SNCA expr inhib inconclusive
Cc1cc(CNC(=O)c2cc(-c3ccccc3C)cc3c2OCCN3C)no1	KDM5B inhibitor 35µM
CN(C)C[C@@H]1CN(c2ncccn2)C[C@H]1NC(=O)c1cccn1C	KDM5B inhibitor 28µM
